The first assay deals with RELB subunit;p50 subunit (Homo sapiens;Homo sapiens, UniProt Q01201;P19838 120-401;7-356). Briefly: protein binding microarray; high values mean tight binding. The conditions noted are these: dsDNA, one strand shown.
As for AGATGGCTCCC, the binding signal was -0.91 z-score.
Turning to AGATTGACCCT, the binding signal is -0.635 z-score.
Same read-out and setting: as for AGAAAGTCCCC, the figure is 2.19 z-score.
GGGTAAGTCCT: the binding signal was 0.207 z-score.
The same measure, in the same setting: as for GGGAACGCCCT, the figure is -0.197 z-score.
Turning to GAGAGCGCCCT, the binding signal was -1 z-score.
Turning to CGAATGATCCT, the binding signal was -1.16 z-score.
Same read-out and setting: as for GAGGTAGTCCC, the figure is 0.57 z-score; as for AGAATAATCCT, -0.98 z-score; as for AAGAGCATCCT, -1.16 z-score.
As to CGGGAACTCCT, the binding signal was -0.0239 z-score.
The same measure, in the same setting: as for AAAAATTCCCC, the figure is 2.96 z-score; as for AGGTGCACCCC, 0.107 z-score.
On the same count and under the same terms, as for GAATGATCCCC, the figure is 0.943 z-score; as for CAGTGGCTCCC, -0.932 z-score; as for GAGAGGGTCCC, -0.0754 z-score.
On the same count and under the same terms, as for GGAAGACTCCT, the figure is -1.23 z-score; as for GAATATTCCCT, 1.04 z-score.
Consider AGGAAGCCCCC, for which the binding signal amounted to 1.03 z-score.
On the same count and under the same terms, as for CAAGTCACCCC, the figure is -0.284 z-score.
The same measure, in the same setting: as for GAGGGCTCCCC, the figure is 0.159 z-score; as for AAGTTGATCCC, -0.688 z-score.
The same measure, in the same setting: the result for CAAGGTACCCT reads -0.0446 z-score; that for GAAGTGCTCCT, -1.33 z-score.
In the case of GGAGGACCCCT, the binding signal is -0.321 z-score.
Sequence GGAATATCCCT gave a binding signal of 0.471 z-score.
Regarding AGAAGCATCCC, the binding signal was -0.706 z-score.
Still for that read-out and setting: the result for AGGAAACTCCT reads -0.699 z-score; that for CAGTAGGTCCC, 0.0687 z-score; that for GGGTTACTCCC, 0.354 z-score.
The same measure, in the same setting: as for CGGGACTCCCC, the figure is 1.59 z-score; as for CGGTAAACCCT, -0.151 z-score; as for AAGAGGCCCCT, 0.196 z-score.
The same measure, in the same setting: the result for GGATAGGTCCC reads -0.137 z-score; that for CAGTGCATCCT, -1.19 z-score; that for GAATGAGCCCT, -1.17 z-score.
Take GAATATCCCCC: the binding signal is 1.97 z-score.
Still for that read-out and setting: the result for CAAGGTTCCCC reads 1.5 z-score.

For the next assay, the target named is T1, RELB subunit;p52 subunit (Homo sapiens;Homo sapiens, UniProt Q01201;Q00653 120-401;4-332).
T1 sequence 1: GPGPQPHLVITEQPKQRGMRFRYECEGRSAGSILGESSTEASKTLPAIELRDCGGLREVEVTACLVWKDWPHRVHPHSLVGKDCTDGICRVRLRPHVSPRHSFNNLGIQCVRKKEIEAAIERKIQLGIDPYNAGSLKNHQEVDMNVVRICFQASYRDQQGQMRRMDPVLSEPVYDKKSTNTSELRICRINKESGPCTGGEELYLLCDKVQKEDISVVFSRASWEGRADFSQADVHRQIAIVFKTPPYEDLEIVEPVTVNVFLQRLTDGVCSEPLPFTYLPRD
T1 sequence 2: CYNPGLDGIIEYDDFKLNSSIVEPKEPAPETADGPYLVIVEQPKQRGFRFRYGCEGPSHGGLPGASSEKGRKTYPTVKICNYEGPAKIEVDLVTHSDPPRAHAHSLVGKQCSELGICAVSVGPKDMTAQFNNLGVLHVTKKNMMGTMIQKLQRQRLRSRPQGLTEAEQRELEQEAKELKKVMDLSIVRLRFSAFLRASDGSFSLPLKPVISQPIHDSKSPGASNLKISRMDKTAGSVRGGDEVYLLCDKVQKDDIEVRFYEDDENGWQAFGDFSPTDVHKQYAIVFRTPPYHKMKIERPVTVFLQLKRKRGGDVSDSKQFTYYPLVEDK
The description is as above. The conditions noted are these: dsDNA, one strand shown.
With AGATGGCTCCC, the binding signal was -0.841 z-score.
The same measure, in the same setting: as for AGATTGACCCT, the figure is -0.605 z-score.
Same read-out and setting: as for AGAAAGTCCCC, the figure is 1.93 z-score; as for GGGTAAGTCCT, 0.217 z-score; as for GGGAACGCCCT, 0.214 z-score.
As for GAGAGCGCCCT, the binding signal was -0.95 z-score.
Same read-out and setting: as for CGAATGATCCT, the figure is -0.928 z-score.
Same read-out and setting: the result for GAGGTAGTCCC reads 0.233 z-score.
On the same count and under the same terms, as for AGAATAATCCT, the figure is -0.603 z-score; as for AAGAGCATCCT, -0.978 z-score.
In turn, CGGGAACTCCT displayed a binding signal of 0.0296 z-score.
AAAAATTCCCC displayed a binding signal of 2.46 z-score.
On the same count and under the same terms, as for AGGTGCACCCC, the figure is 0.61 z-score.
With GAATGATCCCC, the binding signal turned out to be 0.595 z-score.
On the same count and under the same terms, the result for CAGTGGCTCCC reads -0.764 z-score; that for GAGAGGGTCCC, -0.109 z-score; that for GGAAGACTCCT, -0.943 z-score.
As for GAATATTCCCT, the binding signal was found to be 1.2 z-score.
The same measure, in the same setting: the result for AGGAAGCCCCC reads 1.07 z-score; that for CAAGTCACCCC, -0.0361 z-score.
As to GAGGGCTCCCC, the binding signal is -0.218 z-score.
Turning to AAGTTGATCCC, the binding signal is -0.621 z-score.
As to CAAGGTACCCT, the binding signal is -0.391 z-score.
Take GAAGTGCTCCT: the binding signal was -1.22 z-score.
On the same count and under the same terms, the result for GGAGGACCCCT reads -0.0771 z-score; that for GGAATATCCCT, 1.04 z-score.
Still for that read-out and setting: the result for AGAAGCATCCC reads -0.776 z-score.
On the same count and under the same terms, as for AGGAAACTCCT, the figure is -0.839 z-score.
Turning to CAGTAGGTCCC, the binding signal was -0.117 z-score.
For the sequence GGGTTACTCCC, the binding signal was determined as 0.378 z-score.
Same read-out and setting: as for CGGGACTCCCC, the figure is 1.87 z-score; as for CGGTAAACCCT, -0.0534 z-score.
As to AAGAGGCCCCT, the binding signal worked out at 0.191 z-score.
The same measure, in the same setting: as for GGATAGGTCCC, the figure is -0.101 z-score; as for CAGTGCATCCT, -1.04 z-score; as for GAATGAGCCCT, -0.969 z-score.
Still for that read-out and setting: as for GAATATCCCCC, the figure is 1.9 z-score.
Still for that read-out and setting: the result for CAAGGTTCCCC reads 1.58 z-score.

Another assay deals with C-Rel subunit;p50 subunit (Homo sapiens;Homo sapiens, UniProt Q04864;P19838 1-285;7-356). Described as above. The conditions noted are these: dsDNA, one strand shown.
As to AGATGGCTCCC, the binding signal was -1.25 z-score.
In the case of AGATTGACCCT, the binding signal was -0.895 z-score.
AGAAAGTCCCC displayed a binding signal of 1.62 z-score.
Same read-out and setting: as for GGGTAAGTCCT, the figure is 0.357 z-score; as for GGGAACGCCCT, 0.154 z-score.
Same read-out and setting: the result for GAGAGCGCCCT reads -1.31 z-score.
Same read-out and setting: as for CGAATGATCCT, the figure is -1.72 z-score; as for GAGGTAGTCCC, 0.447 z-score.
AGAATAATCCT: the binding signal was -0.925 z-score.
On to AAGAGCATCCT, for which the binding signal was -1.52 z-score.
The same measure, in the same setting: as for CGGGAACTCCT, the figure is 0.188 z-score; as for AAAAATTCCCC, 2.04 z-score.
Regarding AGGTGCACCCC, the binding signal is -0.0192 z-score.
Consider GAATGATCCCC, for which the binding signal is 0.665 z-score.
The same measure, in the same setting: as for CAGTGGCTCCC, the figure is -1.22 z-score; as for GAGAGGGTCCC, -0.406 z-score.
For GGAAGACTCCT, the binding signal was -1.17 z-score.
Take GAATATTCCCT: the binding signal was found to be 0.882 z-score.
Still for that read-out and setting: as for AGGAAGCCCCC, the figure is 1.09 z-score.
With CAAGTCACCCC, the binding signal is -0.183 z-score.
Same read-out and setting: the result for GAGGGCTCCCC reads 0.253 z-score.
In the case of AAGTTGATCCC, the binding signal was -1.07 z-score.
On the same count and under the same terms, as for CAAGGTACCCT, the figure is -0.833 z-score; as for GAAGTGCTCCT, -1.67 z-score; as for GGAGGACCCCT, 0 z-score.
As to GGAATATCCCT, the binding signal stood at 0.979 z-score.
Turning to AGAAGCATCCC, the binding signal was -1.06 z-score.
On to AGGAAACTCCT, for which the binding signal is -0.168 z-score.
Regarding CAGTAGGTCCC, the binding signal was -0.43 z-score.
Still for that read-out and setting: as for GGGTTACTCCC, the figure is 0.398 z-score.
In turn, CGGGACTCCCC showed a binding signal of 1.93 z-score.
As for CGGTAAACCCT, the binding signal is -0.122 z-score.
With AAGAGGCCCCT, the binding signal was -0.344 z-score.
Take GGATAGGTCCC: the binding signal was -0.467 z-score.
Still for that read-out and setting: the result for CAGTGCATCCT reads -1.59 z-score; that for GAATGAGCCCT, -1.55 z-score; that for GAATATCCCCC, 1.33 z-score.
Sequence CAAGGTTCCCC showed a binding signal of 1.36 z-score.

A further assay concerns the target T2, C-Rel subunit;p52 subunit (Homo sapiens;Homo sapiens, UniProt Q04864;Q00653 1-285;4-332).
T2 sequence 1: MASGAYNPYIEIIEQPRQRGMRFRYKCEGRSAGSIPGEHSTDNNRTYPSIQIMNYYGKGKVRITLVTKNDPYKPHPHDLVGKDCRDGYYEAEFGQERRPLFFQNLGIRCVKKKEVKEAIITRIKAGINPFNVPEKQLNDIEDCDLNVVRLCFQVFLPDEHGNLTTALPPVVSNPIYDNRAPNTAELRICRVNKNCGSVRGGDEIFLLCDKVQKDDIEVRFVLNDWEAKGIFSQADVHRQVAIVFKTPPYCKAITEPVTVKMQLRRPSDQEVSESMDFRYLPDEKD
T2 sequence 2: T1 sequence 2
The assay is described as above. The conditions noted are these: dsDNA, one strand shown.
In the case of AGATGGCTCCC, the binding signal is -0.874 z-score.
On to AGATTGACCCT, for which the binding signal was -0.787 z-score.
The sequence AGAAAGTCCCC showed a binding signal of 1.91 z-score.
The same measure, in the same setting: the result for GGGTAAGTCCT reads 0.997 z-score; that for GGGAACGCCCT, 0.403 z-score; that for GAGAGCGCCCT, -0.822 z-score.
On the same count and under the same terms, as for CGAATGATCCT, the figure is -0.968 z-score.
As to GAGGTAGTCCC, the binding signal came out at 0.318 z-score.
Turning to AGAATAATCCT, the binding signal was -0.909 z-score.
In the case of AAGAGCATCCT, the binding signal was -1.15 z-score.
Consider CGGGAACTCCT, for which the binding signal turned out to be 0.424 z-score.
Regarding AAAAATTCCCC, the binding signal worked out at 2.78 z-score.
In turn, AGGTGCACCCC yielded a binding signal of 0.815 z-score.
On the same count and under the same terms, the result for GAATGATCCCC reads 0.409 z-score; that for CAGTGGCTCCC, -0.857 z-score; that for GAGAGGGTCCC, -0.351 z-score.
Same read-out and setting: as for GGAAGACTCCT, the figure is -0.891 z-score; as for GAATATTCCCT, 1.16 z-score.
As for AGGAAGCCCCC, the binding signal worked out at 1.7 z-score.
On the same count and under the same terms, the result for CAAGTCACCCC reads -0.366 z-score; that for GAGGGCTCCCC, 0.154 z-score.
For the sequence AAGTTGATCCC, the binding signal was -0.615 z-score.
Same read-out and setting: as for CAAGGTACCCT, the figure is -0.57 z-score; as for GAAGTGCTCCT, -1 z-score.
The same measure, in the same setting: as for GGAGGACCCCT, the figure is 0.275 z-score; as for GGAATATCCCT, 1.6 z-score; as for AGAAGCATCCC, -0.81 z-score.
Regarding AGGAAACTCCT, the binding signal was -0.211 z-score.
CAGTAGGTCCC: the binding signal is -0.438 z-score.
GGGTTACTCCC registered a binding signal of 0.657 z-score.
The same measure, in the same setting: as for CGGGACTCCCC, the figure is 2.5 z-score.
The same measure, in the same setting: as for CGGTAAACCCT, the figure is 0.186 z-score; as for AAGAGGCCCCT, -0.287 z-score; as for GGATAGGTCCC, -0.334 z-score.
Take CAGTGCATCCT: the binding signal is -0.988 z-score.
The same measure, in the same setting: as for GAATGAGCCCT, the figure is -1.02 z-score; as for GAATATCCCCC, 1.58 z-score.
As to CAAGGTTCCCC, the binding signal came out at 1.06 z-score.

The values are drawn from paper PMC3218832.
